Assay [1] can be described thus: qHTS for Inhibitors of Plasmodium falciparum (GB4) proliferation (AID 504315). Also: nearly all actives have a fitted effect of over 50% in size. Also: potency is read from the fitted curve at half-maximal effect.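 As to activity change, negative = inhibition: 0% = DMSO vehicle and -100% = 0.29 µM artemisinin control.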 In short, it runs like this:
(§1)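 Parasite growth measured as SYBR Green DNA fluorescence (ex 485, em 535 nm) after overnight lysis following 72 h culture at 37 °C, 0.3% parasitemia, 2.5% hematocrit. Values normalized against DMSO and 0.29 uM artemisinin controls, with plate-stack correction.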
(In general: qHTS replaces the single test concentration by a dilution series.)

Assay [2] is described as follows: qHTS for Inhibitors of Plasmodium falciparum (7G8) proliferation (AID 504316). Also: nearly all actives have a fitted effect of over 65% in size. Also: potency is read from the fitted curve at half-maximal effect.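 As to activity change, negative = inhibition: series mostly up to about 6.7 µM; 0% = DMSO vehicle and -100% = 0.29 µM artemisinin full kill.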 In short, it runs like this:
as §1

Assay [3] is described as follows: qHTS for Inhibitors of Plasmodium falciparum (HB3) proliferation (AID 504318). Also: nearly all actives have a fitted effect of over 60% in size. Also: potency is read from the fitted curve at half-maximal effect.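 As to activity change, negative = inhibition: 0% = DMSO vehicle and -100% = artemisinin control.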 An outline of the steps:
as §1

The nature of assay [4]: qHTS for Inhibitors of Plasmodium falciparum (CP250) proliferation (AID 504320).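 Also: plate controls were DMSO vehicle for no effect and 0.29 µM artemisinin control for full effect.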 In short, it runs like this: as §1
The target in assay [5] is Atrial natriuretic peptide receptor 1 (Homo sapiens) (UniProt P16066). Briefly: Natriuretic polypeptide receptor (hNpr1) antagonism - Pilot CMLD screen (AID 1347052; calls by dose curve;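 also: cGMP level read as GloSensor luciferase luminescence after agonist stimulation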; also: potency is read from the fitted curve at half-maximal effect;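 as to activity change, negative = inhibition: HEK293 cells with hNpr1 stimulated by hNppA peptide at 0.1 nM; series mostly up to about 9.2 µM; % is scaled to controls: 0 for no effect and ±100 for the full control effect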).
Atrial natriuretic peptide receptor 1 (Homo sapiens), sequence (P16066 whole entry, looked up): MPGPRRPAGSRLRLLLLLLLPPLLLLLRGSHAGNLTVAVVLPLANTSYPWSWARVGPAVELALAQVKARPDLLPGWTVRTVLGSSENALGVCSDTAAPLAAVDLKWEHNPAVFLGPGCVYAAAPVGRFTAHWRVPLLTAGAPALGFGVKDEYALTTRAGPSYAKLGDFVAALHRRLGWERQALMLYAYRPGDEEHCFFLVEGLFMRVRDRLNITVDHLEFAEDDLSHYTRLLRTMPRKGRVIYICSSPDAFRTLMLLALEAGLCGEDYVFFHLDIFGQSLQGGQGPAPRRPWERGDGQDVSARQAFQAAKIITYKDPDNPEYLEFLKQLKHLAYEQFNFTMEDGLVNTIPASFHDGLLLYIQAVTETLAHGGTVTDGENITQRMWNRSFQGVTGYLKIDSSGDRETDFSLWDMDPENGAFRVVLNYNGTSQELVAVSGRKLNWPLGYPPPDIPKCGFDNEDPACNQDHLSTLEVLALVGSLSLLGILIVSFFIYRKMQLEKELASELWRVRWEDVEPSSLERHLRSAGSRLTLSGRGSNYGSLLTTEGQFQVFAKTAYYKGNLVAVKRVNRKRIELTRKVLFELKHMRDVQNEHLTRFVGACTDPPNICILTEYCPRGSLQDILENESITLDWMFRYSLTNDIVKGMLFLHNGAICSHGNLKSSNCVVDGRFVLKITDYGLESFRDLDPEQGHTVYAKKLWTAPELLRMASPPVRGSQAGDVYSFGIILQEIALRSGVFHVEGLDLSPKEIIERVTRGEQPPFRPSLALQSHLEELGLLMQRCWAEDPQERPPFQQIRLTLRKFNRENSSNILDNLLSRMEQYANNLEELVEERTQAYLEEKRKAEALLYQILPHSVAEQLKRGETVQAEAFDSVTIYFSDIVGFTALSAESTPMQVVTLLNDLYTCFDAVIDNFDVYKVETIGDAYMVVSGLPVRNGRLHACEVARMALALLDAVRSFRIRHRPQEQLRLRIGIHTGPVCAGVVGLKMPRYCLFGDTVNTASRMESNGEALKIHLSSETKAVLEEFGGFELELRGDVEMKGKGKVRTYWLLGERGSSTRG
In assay [6] the target is Cytochrome P450 2C9 (Homo sapiens) (UniProt P11712). Nature of the assay: qHTS Assay for Inhibitors and Substrates of Cytochrome P450 2C9 (AID 883). Also: nearly all actives have a fitted effect of over 60% in size. Also: potency is read from the fitted curve at half-maximal effect. As to activity change, negative = inhibition: % is scaled to controls: 0 for no effect and ±100 for the full control effect. In short, it runs like this:
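Signal: luciferase luminescence reporting luciferin produced by CYP2C9. Conditions: 10nM enzyme, Luciferin-H 100uM at KM, 25mM KPO4, 37C, 60 min NADPH-driven reaction. Reference: 57uM sulphaphenazole as 100% inhibition.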

Assay [7] has as its target Cytochrome P450 2C19 (Homo sapiens) (UniProt P33261). Briefly: qHTS Assay for Inhibitors and Substrates of Cytochrome P450 2C19 (AID 899). Also: nearly all actives have a fitted effect of over 60% in size. Also: potency is read from the fitted curve at half-maximal effect. As to activity, negative = inhibition: % is scaled to controls: 0 for no effect and ±100 for the full control effect. In short, it runs like this:
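Signal comes from luciferase acting on luciferin released by CYP2C19-mediated hydroxylation of Luciferin-H EGE, 10uM (KM). Assay mix: 5nM enzyme, 50mM KPO4; 60 min at 37C with NADPH regeneration. Data normalized against 57uM ketoconazole.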

The target in assay [8] is Cytochrome P450 3A4 (Homo sapiens) (UniProt P08684). Nature of the assay: qHTS Assay for Inhibitors and Substrates of Cytochrome P450 3A4 (AID 884). Also: series mostly up to about 57 µM; % is scaled to controls: 0 for no effect and ±100 for the full control effect; nearly all actives have a fitted effect of over 50% in size. An outline of the steps: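 Luminescent readout of luciferin produced by CYP3A4 (20 nM) dealkylation of Luciferin-PPXE, 25 uM (its KM). NADPH-driven reaction ran 60 min at RT after 10 min compound preincubation; data scaled to 57 uM ketoconazole as 100% inhibition.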
Cytochrome P450 3A4 (Homo sapiens), sequence (P08684 whole entry, looked up): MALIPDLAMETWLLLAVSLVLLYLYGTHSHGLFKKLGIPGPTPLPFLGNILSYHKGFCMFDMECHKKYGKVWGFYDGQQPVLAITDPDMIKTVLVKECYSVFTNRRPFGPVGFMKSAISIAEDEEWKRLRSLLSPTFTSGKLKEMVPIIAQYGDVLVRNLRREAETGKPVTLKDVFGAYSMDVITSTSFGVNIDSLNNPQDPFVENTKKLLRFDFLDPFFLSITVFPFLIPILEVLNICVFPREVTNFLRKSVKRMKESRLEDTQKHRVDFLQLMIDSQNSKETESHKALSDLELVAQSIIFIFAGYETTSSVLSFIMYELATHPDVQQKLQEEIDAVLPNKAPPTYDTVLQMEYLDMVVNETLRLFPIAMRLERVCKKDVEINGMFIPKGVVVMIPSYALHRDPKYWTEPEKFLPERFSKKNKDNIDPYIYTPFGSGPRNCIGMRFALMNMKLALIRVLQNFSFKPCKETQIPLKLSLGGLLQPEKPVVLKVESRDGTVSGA

For assay [9], the target named is Cytochrome P450 2D6 (Homo sapiens) (UniProt P10635). Briefly: qHTS Assay for Inhibitors and Substrates of Cytochrome P450 2D6 (AID 891).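 Also: luciferin methyl ether substrate demethylated by CYP2D6 with NADPH regeneration; % is scaled to controls: 0 for no effect and ±100 for the full control effect; nearly all actives have a fitted effect of over 60% in size.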 In short, it runs like this:
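Luminescent read-out of luciferin formed by 5 nM human CYP2D6 demethylating 30 uM Luciferin-ME EGE (Km level) over 60 min at room temperature after NADPH regeneration addition. Data normalized to full inhibition by 1.43 uM quinidine.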

From PubChem BioAssay (NCATS) come the findings set out here.

Records with an inconclusive call do not appear. Unmarked numbers belong to inactive results. The source made the active and inactive calls. Unless noted, calls follow the shape of the dose curve; as a rule, active = well fitted curve in the direction sought with a large enough effect; inconclusive = small, poorly fitted or top-dose-only effect, or another doubt; inactive = no such curve, though single readings can be large; an effect the other way counts as inactive or inconclusive.

Cytochrome P450 2C9 (Homo sapiens), sequence (P11712 whole entry, looked up): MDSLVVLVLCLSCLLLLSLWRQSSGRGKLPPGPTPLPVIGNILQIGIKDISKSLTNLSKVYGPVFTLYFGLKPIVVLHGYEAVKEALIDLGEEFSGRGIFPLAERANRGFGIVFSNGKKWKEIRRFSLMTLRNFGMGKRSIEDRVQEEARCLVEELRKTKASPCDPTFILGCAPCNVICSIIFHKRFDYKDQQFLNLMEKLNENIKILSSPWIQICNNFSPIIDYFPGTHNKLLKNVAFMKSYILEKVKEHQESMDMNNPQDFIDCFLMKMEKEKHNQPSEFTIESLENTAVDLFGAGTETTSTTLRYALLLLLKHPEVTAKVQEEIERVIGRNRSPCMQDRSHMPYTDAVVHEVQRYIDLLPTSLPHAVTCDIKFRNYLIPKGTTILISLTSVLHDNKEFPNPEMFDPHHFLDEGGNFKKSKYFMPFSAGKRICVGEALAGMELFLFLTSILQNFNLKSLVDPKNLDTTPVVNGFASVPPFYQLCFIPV
Cytochrome P450 2C19 (Homo sapiens), sequence (P33261 whole entry, looked up): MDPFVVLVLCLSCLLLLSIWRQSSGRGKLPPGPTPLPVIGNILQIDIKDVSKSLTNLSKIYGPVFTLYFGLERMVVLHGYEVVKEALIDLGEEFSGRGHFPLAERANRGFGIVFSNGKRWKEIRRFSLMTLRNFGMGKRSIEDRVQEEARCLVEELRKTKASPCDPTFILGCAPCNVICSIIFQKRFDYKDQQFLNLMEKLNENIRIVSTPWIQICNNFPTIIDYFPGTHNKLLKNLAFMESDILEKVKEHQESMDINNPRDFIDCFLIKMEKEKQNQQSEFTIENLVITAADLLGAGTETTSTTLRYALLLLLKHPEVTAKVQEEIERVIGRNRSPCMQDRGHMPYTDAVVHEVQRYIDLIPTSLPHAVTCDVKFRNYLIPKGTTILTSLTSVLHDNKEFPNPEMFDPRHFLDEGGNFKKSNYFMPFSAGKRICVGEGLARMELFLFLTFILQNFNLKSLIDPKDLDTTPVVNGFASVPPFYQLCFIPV
Cytochrome P450 2D6 (Homo sapiens), sequence (P10635 whole entry, looked up): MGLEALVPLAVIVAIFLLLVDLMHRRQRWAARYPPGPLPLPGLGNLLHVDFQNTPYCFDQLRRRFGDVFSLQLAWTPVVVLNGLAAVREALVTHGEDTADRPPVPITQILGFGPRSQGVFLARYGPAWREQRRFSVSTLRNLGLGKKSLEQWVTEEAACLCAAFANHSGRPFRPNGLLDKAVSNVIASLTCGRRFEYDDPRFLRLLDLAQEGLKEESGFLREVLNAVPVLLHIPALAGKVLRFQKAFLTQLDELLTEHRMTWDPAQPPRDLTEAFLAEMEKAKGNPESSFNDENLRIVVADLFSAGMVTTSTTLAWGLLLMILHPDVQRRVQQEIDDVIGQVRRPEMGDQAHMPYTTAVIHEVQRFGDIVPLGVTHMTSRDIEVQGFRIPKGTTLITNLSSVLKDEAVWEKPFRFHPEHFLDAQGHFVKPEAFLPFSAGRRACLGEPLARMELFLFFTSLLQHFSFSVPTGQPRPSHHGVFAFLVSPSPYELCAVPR

Turning to `CCOC(=O)C1=CN(CCC=C(C)C)C(=O)N(C(C)=O)C1c1ccccc1` (centres undefined), the Potency entry in assay [1], in assay [2], in assay [3], in assay [4] and in assay [5] was “inactive” in each case.

Turning to `C=C(C)C(O)C=Cc1ccc(C(F)(F)F)cc1` (centres undefined), the Potency result in assay [1], in assay [2], in assay [3] and in assay [4] was “inactive” in each case. Besides, the Potency in assay [5] was 5.31 µM (active).

As to `COC1=C[C@H](C(=O)NCc2ccc(Br)cc2)[C@H](C)[C@@H](c2ccccc2)CC1=O`, the Potency entry in assay [1], in assay [2], in [3], in assay [4] and in assay [5] was “inactive” in each case.

For the compound `O=C1CCCC=C1[C@@H](O)CCOC(c1ccccc1)(c1ccccc1)c1ccccc1`, the Potency was 0.794 µM (active) in [6]; 0.251 µM (active) in assay [7]; 1.51 µM (active) in [1]; 1.69 µM (active) in assay [2]; 1.51 µM (active) in [3]. Further, in [5], the Potency entry is “inactive”.

For `COc1cc2c(cc1OC)C1OC(c3ccsc3)(C2)Oc2cc(C)oc(=O)c21` (centres undefined), the Potency result in assay [1], in assay [2], in assay [3], in [4] and in [5] was “inactive” throughout.

As for `COc1ccc([C@]23Cc4cc(OC)c(OC)cc4[C@H](O2)C2=C(CC4(CCCCC4)OC2=O)O3)cc1`, the Potency result in assay [1], in [2], in assay [3], in assay [4] and in assay [5] was “inactive” throughout.

Consider `CC(C)OC(=O)CC(NC(=O)OC(C)(C)C)c1ccccc1` (centres undefined), for which the Potency result in [1], in assay [2], in assay [3], in assay [4] and in assay [5] was “inactive” throughout.

Take `CC(C)=CCN1C(=O)[C@@]2(CC(C)=C[C@@H](COCc3ccccc3)O2)c2ccccc21`: the Potency result in assay [1], in assay [4] and in [5] was “inactive” throughout. Besides, the Potency in assay [2] was 1.9 µM (active).

On to `COc1ccc(NC2=CC(c3ccccc3)N(c3ccc(OC)cc3)C2=O)cc1` (centres undefined), for which the Potency entry in assay [1], in assay [2], in assay [3], in [4] and in assay [5] was “inactive” each time.

With `CC(C)=CCN1C(=O)[C@]2(O[C@H](C)CC3=CCCC32)c2c(Br)cccc21` (some centres undefined), the Potency result in assay [1], in assay [2], in [3], in [4] and in assay [5] was “inactive” each time.

As to `CC1=C2[C@H](O)[C@H]([C@@H](C)C(=O)NCCC(C)C)CC[C@@]2(C)C=CC1=O`, the Potency entry in assay [1], in assay [2], in assay [4] and in assay [5] was “inactive” in each case.

Turning to `O=C1C=C(c2ccccc2)CCC1`, the Potency entry in assay [1], in [2], in assay [3], in assay [4] and in assay [5] was “inactive” each time.

Consider `CC=CCCN1C=C(C(=O)OCC)C(c2ccccc2)NC1=O` (centres undefined), for which the Potency entry in [1], in assay [2], in assay [3], in assay [4] and in [5] was “inactive” throughout.

For `N#Cc1ccc2c(c1)C[C@]1(c3ccsc3)OC3=C(C(=O)OC4(CCCCC4)C3)[C@H]2O1`, the Potency entry in assay [1], in [2], in assay [3], in assay [4] and in assay [5] was “inactive” throughout.

As for `C[C@H]1[C@@H]2O[C@H]2CCO[C@H]1c1cccc(Br)c1`, the Potency entry in [1], in assay [2], in [3], in assay [4] and in assay [5] was “inactive” in each case.

`C=CCNC(=O)N1CCc2nc(-c3ccc(OC)cc3C)c3c(c2C1)CO[C@@H](c1ccccc1)C3`: the Potency entry in [1], in assay [4] and in assay [5] was “inactive” throughout. Besides, in [2], the Potency is 1.51 µM (active).

In the case of `CNc1ccccc1C(=O)OCC(C)=O`, the activity change, negative = inhibition in assay [6] is 24.8% [at 11.4 µM]; in assay [8], -11.5% [at 11.4 µM]; in assay [9], 9.06% [at 11.4 µM]. For the same compound, the activity, negative = inhibition in assay [7] is -17.8% [at 11.4 µM]. The Potency entry in assay [1], in assay [2], in assay [3], in [4] and in assay [5] was “inactive” in each case.

Turning to `COCCN1C(=O)C2=C(C1=O)C1N(C)c3ccccc3[C@@]13C[C@@H](CO)N(S(=O)(=O)c1ccc(OC)cc1)C3=N2` (some centres undefined), the Potency entry in [1], in assay [2], in assay [3], in [4] and in assay [5] was “inactive” each time.

Consider `COCCN1C(=O)NC(CCc2ccccc2)C(C(=O)OC)=C1C` (centres undefined), for which the Potency result in assay [1], in assay [2], in assay [3], in assay [4] and in assay [5] was “inactive” throughout.

In the case of `COC(=O)C(C(C)=O)C(=O)C(Cc1ccccc1)NC(=O)OCc1ccccc1` (centres undefined), the figures for the activity change, negative = inhibition in assay [6], in assay [8] and in assay [9] were 2.74% [at 11.4 µM], -19.6% [at 11.4 µM] and -1.19% [at 11.4 µM], respectively. The activity, negative = inhibition in assay [7] was -11.9% [at 11.4 µM]. In addition, the Potency result in assay [1], in assay [2], in [3], in assay [4] and in assay [5] was “inactive” throughout.

On to `CCCCc1nc2c(c3c1C[C@H](C)OC3)CN(S(=O)(=O)CCCC)CC2`, for which the Potency result in assay [1], in assay [2], in [3], in assay [4] and in assay [5] was “inactive” throughout.

As to `CC1(C)O[C@@H](C(O)(c2cc(C(F)(F)F)cc(C(F)(F)F)c2)c2cc(C(F)(F)F)cc(C(F)(F)F)c2)[C@H](C(O)(c2cc(C(F)(F)F)cc(C(F)(F)F)c2)c2cc(C(F)(F)F)cc(C(F)(F)F)c2)O1`, the Potency result in assay [1], in assay [2], in [3], in assay [4] and in [5] was “inactive” throughout.

With `CC1(O)C(=O)C=C2C=C3CCCN3C=C2C1=O` (centres undefined), the results for the activity change, negative = inhibition in assay [6] and in assay [8] were 3.99% [at 11.4 µM] and -12% [at 11.4 µM], respectively. Moreover, the activity, negative = inhibition in assay [7] is 32.3% [at 11.4 µM]. Moreover, the Potency result in [1], in assay [2], in [3], in assay [4] and in assay [5] was “inactive” throughout.
